The values that follow come from paper PMC4081100, “A DNA-binding-site landscape and regulatory network analysis for NAC transcription factors in Arabidopsis thaliana”.

Common to all, as to assay: universal protein binding microarray (PBM); transcription factors of Arabidopsis thaliana; high values mean tight binding
In one experiment the target is T1, GST-ANAC092(1-176) (Arabidopsis thaliana, UniProt Q9FKA0 1-176).
T1 sequence: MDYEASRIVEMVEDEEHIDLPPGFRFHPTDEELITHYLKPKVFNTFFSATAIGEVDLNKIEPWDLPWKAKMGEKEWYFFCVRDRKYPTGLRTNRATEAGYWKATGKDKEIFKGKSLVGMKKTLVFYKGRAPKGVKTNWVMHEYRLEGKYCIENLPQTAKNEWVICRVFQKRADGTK
The note with it: protein: recombinant; tags: GST; chain copies: 2; dsDNA, one strand shown. The gist of the method:
(§1)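 Binding is expressed as the normalised enrichment score (E-score). Proteins carrying a GST tag, whether NAC-domain, full-length or DNA-binding-domain forms, were induced in cells, and zinc acetate was added for zinc-finger proteins. After purification on glutathione–Sepharose 4B and quantification by A280 or anti-GST western blot, each was applied in duplicate at 200 to 500 nM final to custom all-10-mer Agilent 4 × 180K arrays made double-stranded by primer extension. Gapped and ungapped 8-mers were scored.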

For a further experiment, the target named is GST-NTL6(1-168) (Arabidopsis thaliana, UniProt Q9SCK6 1-168). As to conditions: protein: recombinant; tags: GST; chain copies: 2; dsDNA, one strand shown. The gist of the method:
as §1

A further experiment has as its target T2, GST-ANAC019 NAC domain (Arabidopsis thaliana, UniProt Q9C932 14-162).
T2 sequence: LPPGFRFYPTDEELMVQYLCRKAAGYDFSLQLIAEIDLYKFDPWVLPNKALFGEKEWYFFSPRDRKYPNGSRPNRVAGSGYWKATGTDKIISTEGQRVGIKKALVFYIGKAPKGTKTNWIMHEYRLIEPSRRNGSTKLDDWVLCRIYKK
The note with it: protein: recombinant; tags: GST; chain copies: 2; dsDNA, one strand shown. A digest of the protocol:
as §1

The next experiment concerns the target T3, GST-ANAC055(1-171) (Arabidopsis thaliana, UniProt Q9LDY8 1-171).
T3 sequence: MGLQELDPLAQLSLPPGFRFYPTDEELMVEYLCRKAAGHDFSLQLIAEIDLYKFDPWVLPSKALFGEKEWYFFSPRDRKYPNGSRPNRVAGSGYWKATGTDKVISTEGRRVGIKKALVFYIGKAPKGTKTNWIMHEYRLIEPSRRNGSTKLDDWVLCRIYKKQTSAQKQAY
As to conditions: protein: recombinant; tags: GST; chain copies: 2; dsDNA, one strand shown. The gist of the method: as §1

The target in the next experiment is T4, GST-ATAF1 NAC domain (Arabidopsis thaliana, UniProt Q39013 7-158).
T4 sequence: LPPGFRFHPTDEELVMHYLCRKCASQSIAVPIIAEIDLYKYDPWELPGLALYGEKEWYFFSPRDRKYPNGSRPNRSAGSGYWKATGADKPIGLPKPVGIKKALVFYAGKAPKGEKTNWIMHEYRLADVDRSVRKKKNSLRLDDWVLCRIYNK
As to conditions: protein: recombinant; tags: GST; chain copies: 2; dsDNA, one strand shown. A digest of the protocol: as §1

Experiment [1] addresses T5, GST-ANAC092(1-285) full length (Arabidopsis thaliana, UniProt Q9FKA0 1-285).
T5 sequence: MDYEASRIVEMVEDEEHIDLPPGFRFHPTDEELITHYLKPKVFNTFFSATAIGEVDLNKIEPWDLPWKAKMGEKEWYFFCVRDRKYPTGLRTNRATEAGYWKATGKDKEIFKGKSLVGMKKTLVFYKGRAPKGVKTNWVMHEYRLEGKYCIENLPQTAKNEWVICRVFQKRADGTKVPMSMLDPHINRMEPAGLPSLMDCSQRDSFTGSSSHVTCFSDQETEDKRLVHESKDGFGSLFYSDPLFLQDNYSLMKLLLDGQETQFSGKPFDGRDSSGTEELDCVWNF
The note with it: protein: recombinant; tags: GST; chain copies: 2; dsDNA, one strand shown. A digest of the protocol: as §1

For the next experiment, the target named is T6, GST-NAP(1-166) (Arabidopsis thaliana, UniProt O49255 1-166).
T6 sequence: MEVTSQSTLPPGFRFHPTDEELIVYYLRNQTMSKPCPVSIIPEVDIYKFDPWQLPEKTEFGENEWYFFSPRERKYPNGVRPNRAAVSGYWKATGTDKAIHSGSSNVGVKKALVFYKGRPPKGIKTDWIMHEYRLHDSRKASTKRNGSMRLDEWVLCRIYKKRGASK
The note with it: protein: recombinant; tags: GST; chain copies: 2; dsDNA, one strand shown. The gist of the method: as §1

A further experiment deals with T7, GST-NST2(1-184) (Arabidopsis thaliana, UniProt Q9M274 1-184).
T7 sequence: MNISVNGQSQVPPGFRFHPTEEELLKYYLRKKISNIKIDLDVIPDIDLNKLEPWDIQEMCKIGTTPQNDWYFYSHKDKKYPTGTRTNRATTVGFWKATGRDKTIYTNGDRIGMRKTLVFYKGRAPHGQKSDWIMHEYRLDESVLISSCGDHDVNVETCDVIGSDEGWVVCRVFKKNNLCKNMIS
The note with it: protein: recombinant; tags: GST; chain copies: 2; dsDNA, one strand shown. A digest of the protocol: as §1

The target of another experiment is T8, GST-NTL8 NAC domain (Arabidopsis thaliana, UniProt Q9XIN7 14-156).
T8 sequence: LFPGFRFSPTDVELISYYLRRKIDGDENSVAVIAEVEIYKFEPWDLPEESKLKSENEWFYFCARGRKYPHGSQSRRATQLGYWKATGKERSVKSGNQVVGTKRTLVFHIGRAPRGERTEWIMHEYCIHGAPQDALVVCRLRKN
As to conditions: protein: recombinant; tags: GST; chain copies: 2; dsDNA, one strand shown. A digest of the protocol:
as §1

The next experiment has as its target T9, GST-SND1(1-203) (Arabidopsis thaliana, UniProt Q9LPI7 1-203).
T9 sequence: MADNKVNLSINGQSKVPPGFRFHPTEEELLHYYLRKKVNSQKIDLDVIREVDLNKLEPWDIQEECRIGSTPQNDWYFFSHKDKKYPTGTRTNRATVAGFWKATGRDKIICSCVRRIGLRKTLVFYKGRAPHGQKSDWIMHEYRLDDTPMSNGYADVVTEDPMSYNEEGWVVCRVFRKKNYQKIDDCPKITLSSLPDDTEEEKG
The note with it: protein: recombinant; tags: GST; chain copies: 2; dsDNA, one strand shown. The gist of the method: as §1

Another experiment deals with T10, GST-VND3 NAC domain (Arabidopsis thaliana, UniProt Q9FH59 12-162).
T10 sequence: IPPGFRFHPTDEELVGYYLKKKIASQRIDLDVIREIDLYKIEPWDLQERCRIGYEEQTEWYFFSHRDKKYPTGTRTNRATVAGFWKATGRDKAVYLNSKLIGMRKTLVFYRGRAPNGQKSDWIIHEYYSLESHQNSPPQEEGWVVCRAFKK
As to conditions: protein: recombinant; tags: GST; chain copies: 2; dsDNA, one strand shown. The gist of the method: as §1

The next experiment has as its target T11, GST-VND7 NAC domain (Arabidopsis thaliana, UniProt Q9C8W9 9-158).
T11 sequence: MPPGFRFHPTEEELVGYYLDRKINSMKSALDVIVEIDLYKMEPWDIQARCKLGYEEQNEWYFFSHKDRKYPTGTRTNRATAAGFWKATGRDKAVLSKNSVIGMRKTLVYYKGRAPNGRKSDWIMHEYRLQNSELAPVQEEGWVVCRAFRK
As to conditions: protein: recombinant; tags: GST; chain copies: 2; dsDNA, one strand shown. A digest of the protocol: as §1

Another experiment deals with GST-WRKY1(266-371) (Arabidopsis thaliana, UniProt Q9SI37 266-371). The note with it: protein: recombinant; tags: GST; dsDNA, one strand shown. A digest of the protocol: as §1
Sequence of GST-WRKY1(266-371) (Q9SI37 266-371): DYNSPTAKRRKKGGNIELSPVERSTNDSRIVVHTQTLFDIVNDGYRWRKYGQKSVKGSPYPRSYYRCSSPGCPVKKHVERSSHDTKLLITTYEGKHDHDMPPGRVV

Sequence of GST-NTL6(1-168) (Q9SCK6 1-168): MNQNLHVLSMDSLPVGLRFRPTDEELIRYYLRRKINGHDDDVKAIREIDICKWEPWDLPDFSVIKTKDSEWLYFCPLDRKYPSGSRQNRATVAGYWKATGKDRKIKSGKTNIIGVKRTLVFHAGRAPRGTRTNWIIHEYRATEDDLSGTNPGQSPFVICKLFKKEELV

Turning to CACGAAAG, the binding signal in the experiment with GST-ANAC092(1-176) was determined as 0.407 E-score; with GST-NTL6(1-168), 0.109 E-score; with GST-ANAC019 NAC domain, 0.25 E-score; with GST-ANAC055(1-171) it was 0.216 E-score; with GST-ATAF1 NAC domain it was 0.133 E-score; in experiment [1], 0.411 E-score. Further, the binding signal with GST-NAP(1-166) was found to be 0.17 E-score; with GST-NST2(1-184), 0.189 E-score; in the experiment with GST-NTL8 NAC domain it was 0.121 E-score; with GST-SND1(1-203), 0.184 E-score; with GST-VND3 NAC domain, 0.191 E-score; in the experiment with GST-VND7 NAC domain, 0.132 E-score. In the experiment with GST-WRKY1(266-371), the binding signal turned out to be 0.0838 E-score.

Consider TTACGGAA, for which the binding signal in the experiment with GST-ANAC092(1-176) is 0.266 E-score; in the experiment with GST-NTL6(1-168) it was 0.151 E-score; in the experiment with GST-ANAC019 NAC domain, 0.455 E-score; with GST-ANAC055(1-171) it was 0.402 E-score; with GST-ATAF1 NAC domain, 0.404 E-score; in experiment [1] it was 0.354 E-score. Moreover, the binding signal with GST-NAP(1-166) was 0.413 E-score; with GST-NST2(1-184), 0.199 E-score; in the experiment with GST-NTL8 NAC domain, 0.128 E-score; with GST-SND1(1-203) it was 0.405 E-score; in the experiment with GST-VND3 NAC domain, 0.442 E-score; with GST-VND7 NAC domain, 0.391 E-score. Besides, in the experiment with GST-WRKY1(266-371), the binding signal amounted to 0.126 E-score.

Consider CTTACTTA, for which the binding signal came out at 0.205 E-score with GST-ANAC092(1-176); 0.454 E-score in the experiment with GST-NTL6(1-168); 0.164 E-score with GST-ANAC019 NAC domain; 0.137 E-score with GST-ANAC055(1-171); 0.154 E-score with GST-ATAF1 NAC domain; 0.276 E-score in experiment [1]. For the same sequence, the binding signal in the experiment with GST-NAP(1-166) was 0.111 E-score; in the experiment with GST-NST2(1-184) it was 0.221 E-score; in the experiment with GST-NTL8 NAC domain it was 0.208 E-score; with GST-SND1(1-203) it was 0.317 E-score; with GST-VND3 NAC domain, 0.209 E-score; with GST-VND7 NAC domain, 0.106 E-score. The binding signal in the experiment with GST-WRKY1(266-371) was found to be 0.235 E-score.

On to ACGTAAAA, for which the binding signal was determined as 0.366 E-score with GST-ANAC092(1-176); 0.161 E-score with GST-NTL6(1-168); 0.336 E-score in the experiment with GST-ANAC019 NAC domain; 0.331 E-score in the experiment with GST-ANAC055(1-171); 0.35 E-score in the experiment with GST-ATAF1 NAC domain; 0.406 E-score in experiment [1]. The binding signal came out at 0.326 E-score in the experiment with GST-NAP(1-166); 0.312 E-score in the experiment with GST-NST2(1-184); 0.0957 E-score with GST-NTL8 NAC domain; 0.436 E-score with GST-SND1(1-203); 0.368 E-score with GST-VND3 NAC domain; 0.344 E-score with GST-VND7 NAC domain. Moreover, the binding signal in the experiment with GST-WRKY1(266-371) came to 0.0914 E-score.

For GACGTAAC, the binding signal is 0.354 E-score with GST-ANAC092(1-176); 0.088 E-score with GST-NTL6(1-168); 0.355 E-score with GST-ANAC019 NAC domain; 0.369 E-score with GST-ANAC055(1-171); 0.268 E-score in the experiment with GST-ATAF1 NAC domain; 0.4 E-score in experiment [1]. Besides, the binding signal with GST-NAP(1-166) amounted to 0.409 E-score; in the experiment with GST-NST2(1-184) it was 0.24 E-score; in the experiment with GST-NTL8 NAC domain, 0.204 E-score; with GST-SND1(1-203) it was 0.392 E-score; with GST-VND3 NAC domain, 0.367 E-score; with GST-VND7 NAC domain, 0.296 E-score. Also, in the experiment with GST-WRKY1(266-371), the binding signal was determined as 0.152 E-score.

Consider ATTTCCCC, for which the binding signal in the experiment with GST-ANAC092(1-176) is 0.143 E-score; in the experiment with GST-NTL6(1-168), 0.221 E-score; in the experiment with GST-ANAC019 NAC domain, 0.13 E-score; with GST-ANAC055(1-171), 0.101 E-score; with GST-ATAF1 NAC domain, 0.0697 E-score; in experiment [1], 0.175 E-score. Moreover, the binding signal in the experiment with GST-NAP(1-166) is 0.0823 E-score; with GST-NST2(1-184) it was 0.17 E-score; with GST-NTL8 NAC domain, 0.428 E-score; with GST-SND1(1-203) it was 0.199 E-score; with GST-VND3 NAC domain, 0.205 E-score; with GST-VND7 NAC domain, 0.153 E-score. In addition, the binding signal in the experiment with GST-WRKY1(266-371) amounted to 0.116 E-score.
